# Reference: the OligoGym collection
# Molecular target: MAN1C1
# Test: pooled miR-30 sensor sort-seq; sequence = guide strand
# Conditions: shRNA
row,Sequence,sensor-assay potency score (higher = more potent)
1,TTCGGAACACCTCTTCTCCTGT,-0.298
2,TATGACTCGTGACACGTCTTGG,-0.605
3,TTCGATCTTCCTGAGGACCTTG,0.041
4,TTGAGAACAGTCTCAAATCCTG,-0.222
5,AATTGTGACAAAACTAAACTGT,0.356
6,TTATTCGGAACACCTCTTCTCC,-0.384
7,TTAGCCTCCATATCTGTCTTGC,-0.298
8,TAGAAAGAAGCTCTGCTGCTTG,0.252
9,TTGTGTGTGTGCAAACACTGGG,0.0469
10,TTGAACATAGGGTCAGTGTTGG,-0.0716
11,TTTGTGTGTGTGCAAACACTGG,-1.13

# Molecular target: MANEAL
# Test: as above
# Conditions: shRNA
row,Sequence,sensor-assay potency score (higher = more potent)
1,TTGTGGTTGTTCCAGGGCCGAA,-1.8
2,ATGCTGGTGTCTATGTAGCCAG,-1.86
3,TAGAAGGCGTGCAGGTCCGAGT,-1.05
4,TTTGATGAAGTGCTCCGCCCAG,-0.378
5,TAGTACTTGCCATTGACCCTGT,-0.0343
6,TTCTCTTTGATGAAGTGCTCCG,-0.00624
7,TAGCTGGCCGAGATCTTGGGGT,-1.02
8,AAGTTCTTCACAGCTTTCCAGT,-0.845
9,ATGAACATGAGGTTGTTGGCAT,0.179
10,ATAGTACTTGCCATTGACCCTG,-0.405
11,TACCACGAGTAGTAGAAGGCGT,-0.339
12,TTGATGAAGTGCTCCGCCCAGC,-0.595

# Molecular target: MAP4K4
# Test: as above
# Conditions: shRNA
row,Sequence,sensor-assay potency score (higher = more potent)
1,TTTGTTGAAATCGTCTTCGGTT,0.0416
2,TTTGATGCTACACTGGATCATA,-0.597
3,TAGATCACTTTCAACCTCTGGC,0.492
4,TTGTATTTACGAATCTCCGGGG,-0.365
5,TTCTCTTTCAACTCTCCTCTTT,-0.401
6,TACATCATCATGGACAATCATG,-1.13
7,TTGACCACTGAGCCTTTCCGGG,-1.11
8,TTATAGACTTGTCCATAGGTGC,-0.62
9,TTGCCTTTTATATTCTTCCTGC,-0.0293
10,TTCTTGTTCTCTCCTTCGCTGT,-0.84
11,TAGAACTACATCCTTGGTGATC,-1.1
12,TAGACTTGTCCATAGGTGCCAT,-0.0714

# Molecular target: MAPK4
# Test: as above
# Conditions: shRNA
row,Sequence,sensor-assay potency score (higher = more potent)
1,TGAACTTGAACAGCTCACCCTG,-0.313
2,TCTCCTAACACATTTGCTCTAT,-0.331
3,TTAGTAGTTATAACAATTCCTC,-0.514
4,TTAAAGAAAAAACAAAACCCAA,-1.11
5,TTCTTCACAGCGACCTTCCGGC,0.22
